PubChem BioAssay (NCI)
This is part of a sample that, as a whole, favours compounds with a hit. Of some 83,000 tested, about 20% had one in any assay.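 A percent growth of 40 corresponds to 60% growth inhibition; 0 means no net growth; -100 means all cells died. Active threshold: below 10.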 Values without a mark were called inactive. The source made the active and inactive calls.

Tested on: KM12 colon
Assay: NCI-60 one-dose screen, 48 h (100 = growth as untreated, 0 = no growth, -100 = all killed)
Settings: 10 µM unless noted

SMILES	growth
O=C(N/N=C/c1ccc(Cl)cc1Cl)c1ccc2nc(-c3ccc(Cl)cc3)[nH]c2c1	-29.1% (active)
O=C(Cn1nnc([N+](=O)[O-])n1)c1ccccc1	95.9%
O=C1NC(=Nc2ccc(O)cc2)S/C1=C\c1cccs1	13.9%
NC(=O)c1ccc(NC(=O)c2oc3ccccc3c2-c2cnn(-c3ccccc3)c2)cc1	34.1% [50 µM]
CCOC(=O)/C=C/c1c(C)[nH]c(=O)[nH]c1=O	93.4%
Cc1cccc(NC(=O)CSc2nc3ccc([N+](=O)[O-])cc3[nH]2)c1	81.9%
NS(=O)(=O)c1ccc(N/C=C/C(=O)c2cc3ccccc3oc2=O)cc1	98.2%
C=CC(C)(O)CC/C=C(\CO)C(=O)OC1C(C)OC(O[C@](C)(C=C)CC/C=C(\CO)C(=O)O[C@H]2C[C@@]3(C(=O)OC4OC(CO)C(O)C(O)C4OC4OC(C)C(OC5OC(CO)C(O)C5O)C(OC5OC(CO)C(O)C(O)C5O)C4O)C(CC2(C)C)C2=CCC4[C@@]5(C)CC[C@H](OC6OC(COC7OC(C)C(O)C(O)C7OC7OCC(O)C(O)C7O)C(O)C(O)C6NC(C)=O)C(C)(C)C5CC[C@@]4(C)[C@]2(C)C[C@H]3O)C(O)C1O (some centres undefined)	-86.7% (active)
Nc1nc(C(=O)N/N=C/c2ccc(N3CCOCC3)cc2)nn1-c1ccc(S(N)(=O)=O)cc1	103%
